This excerpt belongs to a sample that is enriched for hits.
TbREL1 inh: TbREL1 RNA ligase inhibitors, primary screen, biochemical, FRET fluorescence | TbREL1 RNA ligation | inhibition, % at 9.66 µM | 0.49% of 89,000 active | AID 1117264, 2014;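 active = inhibition above the mean inhibition across all screened compounds plus 3 SD, cut at about 11% in these data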;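 note: 0% = plate median of test wells and 100% = NSC42067 control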
Target sequence (P86926 whole entry, looked up): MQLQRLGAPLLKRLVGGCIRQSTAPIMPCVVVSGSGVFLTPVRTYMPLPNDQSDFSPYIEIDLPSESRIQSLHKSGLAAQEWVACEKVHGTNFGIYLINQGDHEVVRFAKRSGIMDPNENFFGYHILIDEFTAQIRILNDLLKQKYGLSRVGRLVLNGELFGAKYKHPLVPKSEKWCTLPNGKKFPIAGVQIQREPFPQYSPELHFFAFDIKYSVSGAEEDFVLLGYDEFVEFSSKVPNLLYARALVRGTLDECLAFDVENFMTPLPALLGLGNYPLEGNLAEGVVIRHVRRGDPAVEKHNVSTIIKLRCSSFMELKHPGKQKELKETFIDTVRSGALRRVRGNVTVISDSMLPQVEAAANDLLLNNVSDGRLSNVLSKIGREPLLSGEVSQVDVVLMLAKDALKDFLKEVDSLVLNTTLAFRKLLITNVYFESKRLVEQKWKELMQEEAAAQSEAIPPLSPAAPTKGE
TbREL1 conf: TbREL1 RNA ligase inhibitors, confirmation, biochemical, FRET fluorescence, triplicate | shares compounds with TbREL1 inh | TbREL1 RNA ligation | inhibition, % at 9.66 µM | 37% of 390 active;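 active = mean inhibition across replicates above a set limit taken from the earlier primary screen, cut at about 11% in these data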;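 note: 0% = REL1 with substrate and DMSO and 100% = REL1 plus control inhibitor NSC42067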
* hit, by the source's call.

SMILES | TbREL1 inh | others
O=C(Oc1coc(CSc2ncccn2)cc1=O)c1ccc([N+](=O)[O-])cc1 | -1
CCOc1ccc(S(=O)(=O)N(C)c2ccc(OCC(=O)Nc3ccc4[nH]c(=O)[nH]c4c3)cc2)cc1 | 11* | TbREL1 conf=3
CCn1c2ccccc2c2cc(NC(=O)COC(=O)c3cccc(F)c3F)ccc21 | -1
C=CCNC(=O)N1CCN(Cc2nc3ccccc3c(=O)[nH]2)CC1 | 0
COC(=O)c1cc(NC(=O)C(C)c2ccc(CC(C)C)cc2)ccc1O (stereo not given) | 1
CN(C(=O)COC(=O)c1cccs1)c1c(N)n(Cc2ccccc2)c(=O)[nH]c1=O | -1
O=C(NC1CCCc2c1cnn2-c1ccc(F)cc1F)c1ccccc1 (stereo not given) | 2
C/C(=N/NC(=O)c1ccoc1C)c1cccs1 | 1
CCOc1ccc(-n2c(SCC(=O)Nc3ccc(S(=O)(=O)Nc4cc(C)nc(C)n4)cc3)nnc2-c2ccc(OC)cc2)cc1 | -4
COc1ccc(CCNC(=O)C2CCCN(Cc3nc(-c4ccccc4C)oc3C)C2)cc1OC (stereo not given) | -1
O=C(N/N=C/c1cccnc1)c1cccc(NC(=O)c2cccc(Br)c2)c1 | 12* | TbREL1 conf=1
Cc1ccc(-n2c(SCc3cccc4ccccc34)nnc2-c2ccccn2)cc1 | 0
O=C(O)CN1C(=O)C2C3C=CC(C2C1=O)C1C(=O)N(CC(=O)O)C(=O)C31 (stereo not given) | 4
Cc1cc(OCCOCCNCc2ccccc2)ccc1C(C)C | 19* | TbREL1 conf=9
O=C(Nc1ccc(Cl)cc1Cl)O[C@@H]1CC[C@@]23CCCN2C(=O)CCC[C@H]3C1 | 1
Cc1ccc2c(n1)sc1c(-c3ccc(Br)cc3)c(C#N)c(N)nc12 | -1
CCOC(=O)Cc1nnc(NC(=O)c2ncn[nH]2)s1 | 11* | TbREL1 conf=7
O=C(O)c1ccc2c(c1)C1C=CCC1C(c1ccncc1)N2 (stereo not given) | 2
CSc1ccccc1NC(=O)CN(C)C(C)C(=O)Nc1ccc(C#N)cc1 (stereo not given) | 1
O=C(NC1CCCC1)C1CCN(S(=O)(=O)c2cccc3cccnc23)CC1 | -1
CC(C)(C)c1ccc(S(=O)(=O)N2CCCC2C(=O)N2CCN(c3ccccc3)CC2)cc1 (stereo not given) | 4
COc1ccc(CCn2c(C)nc3c(c(=O)c4ccccc4n3C)c2=O)cc1 | 9
CCC(C)NC(=O)CC(C)C (stereo not given) | 12* | TbREL1 conf=6
Cc1ccc(N(C)S(=O)(=O)c2c[nH]c3ccc([N+](=O)[O-])cc23)cc1 | 14* | TbREL1 conf=9
COc1ccc2c3c([nH]c2c1)[C@]1(CCNC=O)Nc2ccccc2C1=NCC3 | 11* | TbREL1 conf=0
SMILES | TbREL1 inh | others
COC(=O)C1=C(C)N(C)C(=NCc2ccc(C(F)(F)F)cc2)NC1c1ccccc1C(F)(F)F (stereo not given) | 10
COc1ccc(-n2c(SCC(=O)Nc3ccc(S(=O)(=O)Nc4nccs4)cc3)nnc2-c2ccccc2)cc1 | 0
CCCCNC(=O)C1CCCN1C(=O)Nc1ccc(Cl)cc1 (stereo not given) | 0
CC(C)(C)c1ccc(-c2nnc(SCC(=O)Nc3ccc4cn[nH]c4c3)n2-c2ccc(Cl)cc2)cc1 | 4
CCCOc1ccc(F)cc1-c1cc(C(=O)Nc2ccc(C)c(NS(C)(=O)=O)c2)[nH]n1 | -1
CC(C)(C)c1ccc(-c2nnc3n2N=C(c2ccc(-c4ccccc4)cc2)CS3)cc1 | 0
O=C(NNS(=O)(=O)c1ccc(F)cc1F)C1Cc2c(ccc3ccccc23)O1 (stereo not given) | 3
COC(=O)C1=C(C)N(Cc2ccccc2C(F)(F)F)C(=NCc2ccc3c(c2)OCO3)NC1c1ccc(C(F)(F)F)cc1 (stereo not given) | 14* | TbREL1 conf=21*
CCn1c(COc2ccc(Cl)cc2)nnc1SCC(=O)Nc1ccc(Oc2ccccc2)cc1 | 0
O=C(O[C@H]1CC[C@@]23CCCN2C(=O)CCC[C@H]3C1)N1CCOCC1 | 14* | TbREL1 conf=0
CN(C)CCCN(C(=O)c1ccc(S(=O)(=O)N2CCCC2)cc1)c1nc2ccc(Br)cc2s1 | 10
COc1ccc(C[C@H]2CN3C(=NC[C@H]3Cc3ccccc3)N2CCNC(=O)CCC2CCCCC2)cc1 | 11* | TbREL1 conf=19*
Cc1cc(C)n2c(SCCN3C(=O)c4ccccc4C3=O)nnc2n1 | 0
COC(=O)C1=C(C)N(C)C(=NCc2ccccc2C(F)(F)F)NC1c1ccc(C(F)(F)F)cc1 (stereo not given) | 12* | TbREL1 conf=10
COC(=O)CCc1c[nH]c2ccc([N+](=O)[O-])cc12 | 4
CN(C)/C=C1/C(=O)N(c2ccc([N+](=O)[O-])cc2)N=C1c1ccccc1 | -1
C/C(=N\NC(=O)CSc1nnc(-c2ccccc2)n1-c1ccc(C)cc1)c1ccc(-c2ccccc2)cc1 | 2
CCCCNCCCOc1cc(Cl)ccc1Cl | -1
Clc1cccc(CNc2nc(-c3ccccn3)nnc2-c2ccccc2)c1 | -3
CCCOC(=O)c1ccc(O)c(OC)c1 | -4
CCN=c1scc(C)n1/N=C/c1ccc(O)c(O)c1O | 13* | TbREL1 conf=24*
COc1ccc(NC(=O)c2ccc(-c3ccc([N+](=O)[O-])cc3)o2)cc1 | -1
O=C(NCc1ccccc1Cl)C1CCC(CNS(=O)(=O)c2cccc3cccnc23)CC1 (stereo not given) | 4
Cc1ccc(C(=O)Oc2coc(CSc3ncccn3)cc2=O)cc1[N+](=O)[O-] | -5
CCOC(=O)[C@@]12CCCC=C1N(CCc1ccc(Cl)cc1)C(=O)[C@H]2CC(=O)NCc1ccccc1 | -4
SMILES | TbREL1 inh | others
COc1ccc(C(CCNCc2ccc(OC(C)C)cc2)c2ccccc2OC)cc1 (stereo not given) | 15* | TbREL1 conf=19*
C[C@H]1[C@@H](OC(=O)NCc2ccco2)CC[C@@]23CCCN2C(=O)CCC[C@@H]13 | 2
O=C(Nc1ccc2c(c1)OCO2)OC1CC2CC1[C@H]1CCCCN1[C@H]2Cc1ccccc1 (stereo not given in full) | 3
O=C(Cc1csc(N2CCOCC2)n1)N/N=C/c1ccc(O)c(O)c1O | 12* | TbREL1 conf=35*
C#CCOCCOCCOCCNc1nc(N2CCN(C(=O)[C@H]([C@@H](C)CC)n3cc([C@@H](N)CC(C)C)nn3)CC2)nc(N2CCN(C(=O)[C@H](Cc3ccc(O)cc3)n3cc([C@@H](N)CC(C)C)nn3)CC2)n1 | 5
Nc1c(C(=O)N2CCN(c3ccccc3)CC2)nnn1Cc1ccc(Cl)cc1 | 8
COc1ccc(Cl)cc1S(=O)(=O)N1CCCC(C(=O)NCc2ccccn2)C1 (stereo not given) | -2
CC(=O)CSc1nc(N)c(C#N)c(-c2cccs2)c1C#N | 3
COC(=O)C1=C(C)N(Cc2cccc(C(F)(F)F)c2)C(=NCc2ccc(C(F)(F)F)cc2)NC1c1ccc(C(F)(F)F)cc1 (stereo not given) | 8
Cc1ccc(C(=O)C[n+]2cc(-c3ccc(C)cc3)n3c2CCCCC3)cc1 | 9
C=CCn1c(CNC(=O)c2ccccc2F)nnc1SCC(=O)NC(C)c1ccccc1 (stereo not given) | 12* | TbREL1 conf=5
CCC[C@H]1[C@@H](OC(=O)NCc2ccc(C)cc2)CC[C@@]23CCCN2C(=O)CCC[C@@H]13 | -3
CCC(=O)N1CCc2cc(Br)c(S(=O)(=O)NCCCN(CC)Cc3ccccc3)cc21 | 1
O=C(Nc1ccccc1)N1CCN(CCc2ccccc2)CC1 | -3
CCOC(=O)c1ccc(NC(=O)CSc2nnc(-c3cc(-c4ccccc4)n[nH]3)n2N)cc1 | 8
COc1ccc(OC)c(S(=O)(=O)N2CCCC(C(=O)Nc3c(C)n(C)n(-c4ccccc4)c3=O)C2)c1 (stereo not given) | 0
C[C@@H]1C=CCCO[C@]12C(=O)N(CC1CC1)c1cccc(Br)c12 | -5
O=C(NC1CCCCN(Cc2ccc(Cl)cc2)C1=O)c1ccccc1 (stereo not given) | 4
CCOc1cc(NC(=O)C2CCCO2)c(OCC)cc1NC(=O)C1CC1 (stereo not given) | 0
O=C(Cn1nc(-c2ccccc2)c2ccccc21)Oc1ccccc1 | 4

Source: PubChem BioAssay (The Scripps Research Institute Molecular Screening Center)
